Measurements reported in PubChem BioAssay (EPA / NIEHS).
The source holds several records for some structures; these can differ, active in one and inactive in another. Calls of active or inactive are those of the source. The calls were made as follows: active = hit-call score of the fitted dose curve at least 0.9, where 1 is the maximum; inactive = score below 0.9.

Columns and labels:
[1] = BSK_3C_TissueFactor: BioMAP Diversity Plus: 3C Assay for Tissue Factor Biomarker Activity (AID 2282997); settings: BioMAP 3C HUVEC, tissue factor biomarker readout; actives raise or lower the signal
In short: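 In this endothelial system, HUVEC are treated for 24 h and Tissue Factor is assessed by ELISA, normalised to DMSO.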

[2] = BSK_3C_uPAR: BioMAP Diversity Plus: 3C Assay for Urokinase-type plasminogen activator receptor (uPAR) Biomarker Activity (AID 2282998); settings: BioMAP 3C HUVEC, uPAR biomarker ELISA; actives raise or lower the signal
In short: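 HUVEC primary cells; 24 h post-dose; uPAR by ELISA; gain or loss of signal fitted bidirectionally vs DMSO baseline.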

[3] = BSK_3C_VCAM1: BioMAP Diversity Plus: 3C Assay for Vascular cell adhesion molecule 1 (VCAM1) Biomarker Activity (AID 2282999); settings: BioMAP 3C HUVEC, VCAM1 ELISA, cytokine-stimulated; actives raise or lower the signal
In short: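 HUVEC primary cells, 24 h compound exposure; VCAM-1 by ELISA; gain/loss of signal fitted bidirectionally vs DMSO baseline.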

[4] = BSK_4H_Eotaxin3: BioMAP Diversity Plus: 4H Assay for Eotaxin 3 Biomarker Activity (AID 2283000); settings: primary human endothelial cells (HUVEC); actives raise or lower the signal
In short: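 ELISA quantitation of CCL26 (Eotaxin-3) protein from chemically dosed human vascular endothelial cells at 24 h; increases and decreases both scored relative to DMSO-treated baseline.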

[5] = read-out: Intercellular Adhesion Molecule 1 (ICAM1), ICAM1 (gene 3383); assay: BSK_3C_ICAM1: BioMAP Diversity Plus: 3C Assay for Intercellular Adhesion Molecule 1 (ICAM1) Biomarker Activity (AID 2283003); settings: primary human endothelial cells (HUVEC); actives raise or lower the signal
In short: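 ELISA read-out of ICAM-1; HUVEC (primary human), 3C system, 24 h post-dosing; bidirectional fit vs DMSO baseline.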

[6] = read-out: E-selectin (Homo sapiens) (UniProt P16581); assay: BSK_3C_Eselectin: BioMAP Diversity Plus: 3C Assay for Eselectin Biomarker Activity (AID 2283015); settings: primary human endothelial cells (HUVEC); actives raise or lower the signal
In short: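 Endpoint derived by bidirectional fitting against DMSO vehicle; signal is ELISA-detected E-selectin from primary HUVEC at 24 h post-dosing, with parallel SRB staining (0.1% SRB, 560 nm) flagging cytotoxicity.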

[7] = read-out: Monocyte Chemoattractant Protein-1 (MCP1), CCL2 (gene 6347); assay: BSK_4H_MCP1: BioMAP Diversity Plus: 4H Assay for Monocyte Chemoattractant Protein-1 (MCP1) Biomarker Activity (AID 2283018); settings: primary human endothelial cells (HUVEC); actives raise or lower the signal
In short: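 HUVEC primary cells, 24 h post-dose, MCP-1 by ELISA. Gain or loss of signal fitted bidirectionally vs DMSO baseline. Cytotoxicity: SRB stain (0.1% after 10% TCA fixation), read 560 nm, parallel cultures.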

[8] = read-out: Human Leukocyte Antigen - DR isotype (HLADR), HLA-DRA (gene 3122); assay: BSK_3C_HLADR: BioMAP Diversity Plus: 3C Assay for Human Leukocyte Antigen - DR isotype (HLADR) Biomarker Activity (AID 2283019); settings: primary human endothelial cells (HUVEC); actives raise or lower the signal
In short: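 Compound added to primary HUVEC cultures, 24 h incubation, then HLA-DR determined by ELISA; endpoint derived by bidirectional fitting relative to DMSO negative control.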

[9] = read-out: Interleukin-8 (IL8), CXCL8 (gene 3576); assay: BSK_3C_IL8: BioMAP Diversity Plus: 3C Assay for Interleukin-8 (IL8) Biomarker Activity (AID 2283020); settings: primary human endothelial cells (HUVEC); actives raise or lower the signal
In short: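 HUVEC, 3C stimulation; 24 h compound exposure; IL-8 read by ELISA; gain or loss of signal fitted relative to DMSO control.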

[10] = read-out: Monokine induced gamma interferon (MIG), CXCL9 (gene 4283); assay: BSK_3C_MIG: BioMAP Diversity Plus: 3C Assay for Monokine induced gamma interferon (MIG) Biomarker Activity (AID 2283021); settings: primary human endothelial cells (HUVEC); actives raise or lower the signal;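 as to AC50: MIG protein level measured by immunoassay in the treated endothelial cultures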
In short: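 HUVEC, 3C system; 24 h chemical exposure; MIG by ELISA; bidirectional fit vs DMSO baseline.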

[11] = BSK_3C_SRB: Viability Assessment in the BioMAP Diversity Plus: 3C Assay (AID 2283023); settings: primary human endothelial cells (HUVEC);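 also: cells read 24 h after compound dosing; fitted both ways against DMSO so a hit may be signal rise or drop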
In short: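 Overt cytotoxicity is gauged in parallel confluent HUVEC cultures by SRB total-protein staining at the time of biomarker measurement, 24 h after dosing. Gain or loss of signal is fitted versus DMSO.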

[12] = BSK_BE3C_SRB: Viability Assessment in the BioMAP Diversity Plus: BE3C Assay (AID 2283028); settings: primary human bronchial epithelial cells;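 as to AC50: fitted both ways so AC50 may mark signal gain or loss versus DMSO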
In short: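 SRB total-protein staining (0.1%, after TCA fixation) of chemically dosed human bronchial epithelial primary cells at 24 h; DMSO serves as the negative control for bidirectional curve fitting.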

[13] = read-out: Thrombomodulin, THBD (gene 7056); assay: BSK_3C_Thrombomodulin: BioMAP Diversity Plus: 3C Assay for Thrombomodulin Biomarker Activity (AID 2283029); settings: primary human endothelial cells (HUVEC); actives raise or lower the signal
In short: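 HUVEC, 3C conditions; compound 24 h; thrombomodulin by ELISA; bidirectional curve fit vs DMSO baseline; parallel SRB total-protein staining for cytotoxicity.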

[14] = read-out: Vascular endothelial growth factor receptor 2 (Homo sapiens) (UniProt P35968); assay: BSK_4H_VEGFRII: BioMAP Diversity Plus: 4H Assay for Vascular endothelial growth factor receptor 2 (VEGFR2) Biomarker Activity (AID 2283031); settings: primary human endothelial cells (HUVEC); actives raise or lower the signal;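 as to AC50: cell-surface VEGFR2 protein level quantified by ELISA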
In short: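 In this multiplexed HUVEC system, biomarker ELISA was performed after 24 h chemical exposure. Parallel SRB staining (TCA fixation, 560 nm) tracked cytotoxicity; DMSO served as baseline.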

[15] = read-out: Human Leukocyte Antigen - DR isotype (HLADR), HLA-DRA (gene 3122); assay: BSK_BE3C_HLADR: BioMAP Diversity Plus: BE3C Assay for Human Leukocyte Antigen - DR isotype (HLADR) Biomarker Activity (AID 2283032); settings: primary human bronchial epithelial cells; actives raise or lower the signal
In short: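 Primary human bronchial epithelial cells (BE3C); 24 h chemical exposure; HLA-DR by ELISA; bidirectional curve fit vs DMSO baseline.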

[16] = read-out: Interferon-gamma inducible Protein 10 (IP10), CXCL10 (gene 3627); assay: BSK_BE3C_IP10: BioMAP Diversity Plus: BE3C Assay for Interferon-gamma inducible Protein 10 (IP10) Biomarker Activity (AID 2283034); settings: primary human bronchial epithelial cells; actives raise or lower the signal
In short: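 ELISA readout of IP-10 in BE3C system: primary human bronchial epithelial cells, 24 h post-dosing; bidirectional curve fit vs DMSO baseline.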

[17] = read-out: Monokine induced gamma interferon (MIG), CXCL9 (gene 4283); assay: BSK_BE3C_MIG: BioMAP Diversity Plus: BE3C Assay for Monokine induced gamma interferon (MIG) Biomarker Activity (AID 2283035); settings: primary human bronchial epithelial cells; actives raise or lower the signal
In short: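 Dose cells (human primary bronchial epithelial), incubate 24 h, quantify MIG by ELISA, then fit concentration–response in both directions relative to DMSO control.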

[18] = read-out: Matrix Metallopeptidase 1 (MMP1), MMP1 (gene 4312); assay: BSK_hDFCGF_MMP1: BioMAP Diversity Plus: hDFCGF Assay for Matrix Metallopeptidase 1 (MMP1) Biomarker Activity (AID 2283064); settings: primary human foreskin fibroblasts; actives raise or lower the signal
In short: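 ELISA read-out of MMP1 from human foreskin fibroblasts (primary skin cells), 24 h post-dose. Gain or loss of signal was fitted bidirectionally versus DMSO negative control; cytotoxicity was checked by SRB in parallel cultures.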

[19] = read-out: E-selectin (Homo sapiens) (UniProt P16581); assay: BSK_SAg_Eselectin: BioMAP Diversity Plus: SAg Assay for Eselectin Biomarker Activity (AID 2283091); settings: primary human HUVEC with PBMC; actives raise or lower the signal
In short: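 Endpoint values derive from bidirectional fitting relative to DMSO, using ELISA-measured E-selectin in a human vascular co-culture (umbilical vein endothelium plus PBMC) sampled 24 h after dosing.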

[20] = read-out: Interleukin-8 (IL8), CXCL8 (gene 3576); assay: BSK_SAg_IL8: BioMAP Diversity Plus: SAg Assay for Interleukin-8 (IL8) Biomarker Activity (AID 2283094); settings: primary human HUVEC with PBMC; actives raise or lower the signal
In short: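 HUVEC/PBMC co-culture, 24 h post-dose; IL-8 by ELISA. Gain or loss of signal fitted bidirectionally vs DMSO baseline.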

Measured: AC50

Chain of E-selectin (Homo sapiens) (P16581 whole entry, looked up): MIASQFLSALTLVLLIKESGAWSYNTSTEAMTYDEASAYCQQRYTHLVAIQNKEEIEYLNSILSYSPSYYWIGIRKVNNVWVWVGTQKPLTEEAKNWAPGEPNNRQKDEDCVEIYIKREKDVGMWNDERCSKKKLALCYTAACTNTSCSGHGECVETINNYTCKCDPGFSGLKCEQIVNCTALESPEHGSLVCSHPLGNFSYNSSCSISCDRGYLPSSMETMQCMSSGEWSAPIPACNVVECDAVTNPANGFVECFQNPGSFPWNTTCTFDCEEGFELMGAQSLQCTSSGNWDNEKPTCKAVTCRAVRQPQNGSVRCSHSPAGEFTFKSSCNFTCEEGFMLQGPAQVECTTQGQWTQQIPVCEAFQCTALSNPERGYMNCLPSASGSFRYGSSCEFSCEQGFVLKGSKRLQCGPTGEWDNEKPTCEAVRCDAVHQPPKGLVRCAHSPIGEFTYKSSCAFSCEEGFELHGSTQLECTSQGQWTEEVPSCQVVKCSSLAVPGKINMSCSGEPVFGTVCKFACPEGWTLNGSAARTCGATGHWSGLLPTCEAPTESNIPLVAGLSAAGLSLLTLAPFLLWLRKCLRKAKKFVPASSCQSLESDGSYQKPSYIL

CN(C)Cc1cc(C(C)(C)C)c(O)c(C(C)(C)C)c1
inactive: [1] | [2] | [3] | [4] | [5] | [6] | [7] | [8] | [9] | [10] | [11] | [12] | [13] | [14] | [15] | [16] | [17] | [18] | [19] | [20]
active: [18] 20 µM | [19] 20 µM | [20] 20 µM

CN(C)c1ccc(C(c2ccccc2)c2ccc(N(C)C)cc2)cc1
inactive: [2] | [5] | [10] | [12] | [13] | [15] | [17] | [18]
active: [1] 2 µM | [3] 20 µM | [4] 8.42 µM | [6] 3.29 µM | [7] 4.5 µM | [8] 9.37 µM | [9] 5.43 µM | [11] 9.62 µM | [14] 5.36 µM | [16] 10.7 µM | [19] 11.3 µM | [20] 8.09 µM

Cc1cc(-n2nc3ccc(Cl)cc3n2)c(O)c(C(C)(C)C)c1
active: [11] 0.342 µM
inactive: all other assays above

CC[N+](CC)(CC(=O)Nc1c(C)cccc1C)Cc1ccccc1
inactive: all assays above

O=C(C(=O)c1ccccc1)c1ccccc1
active: [11] 0.194 µM
inactive: all other assays above

CC[N+](CC)(CC(=O)Nc1c(C)cccc1C)Cc1ccccc1 (tested in a mixture with another compound)
inactive: all assays above

CCCCCCC(O)CCCCCCCCCCC(=O)OC (stereo not drawn)
active: [7] 8.39 µM | [16] 9.22 µM
inactive: all other assays above

CCCCCCCCCC/C=C/C1CC(=O)OC1=O (stereo not drawn)
active: [15] 20 µM | [16] 18.4 µM
inactive: all other assays above

Oc1cccc2ccccc12
active: [1] 12.1 µM | [4] 13.7 µM | [8] 10.5 µM | [11] 8.23 µM
inactive: all other assays above

CC(C)CC(=O)CC(C)CC(C)C (stereo not drawn)
active: [1] 36 µM | [2] 30.9 µM | [3] 35.1 µM | [4] 33.8 µM | [5] 35.2 µM | [6] 34.6 µM | [7] 31.1 µM | [8] 35.3 µM | [11] 35.2 µM | [13] 20 µM | [14] 32.6 µM | [15] 36 µM | [16] 36.9 µM | [17] 34.6 µM
inactive: [9] | [10] | [12] | [18] | [19] | [20]

CCCCCCCCCCCCCCCCCC[N+](C)(C)C
active: [1] 5 µM | [2] 1.27 µM | [3] 6.29 µM | [4] 1.89 µM | [5] 3.46 µM | [6] 5 µM | [7] 0.664 µM | [8] 1.27 µM | [9] 5 µM | [10] 7.62 µM | [11] 1.31 µM | [12] 3.49 µM | [13] 2.9 µM | [14] 1.23 µM | [15] 2.52 µM | [16] 2.69 µM | [17] 3.82 µM | [18] 7.66 µM | [19] 9.19 µM | [20] 8.34 µM

Sc1nc2ccccc2s1
active: [1] 1.09 µM | [4] 3.97 µM
inactive: all other assays above

CCCCCCCCCCC1CO1 (stereo not drawn)
active: [1] 30.8 µM | [2] 33.7 µM | [3] 34.8 µM | [4] 36.9 µM | [5] 36.2 µM | [6] 34.8 µM | [7] 33.8 µM | [8] 28.6 µM | [9] 32.8 µM | [10] 34.4 µM | [11] 35.2 µM | [14] 34.7 µM | [15] 31.2 µM | [16] 30.6 µM | [18] 20 µM | [19] 20 µM
inactive: [12] | [13] | [17] | [20]

Cc1cccnc1
inactive: all assays above

CN(C)CCC(c1ccc(Cl)cc1)c1ccccn1 (stereo not drawn)
active: [7] 12 µM
inactive: all other assays above
